In PubChem BioAssay (NCI) one finds growth data, which are given here for 8 compounds.

Test systems include NCI-H226 lung; NCI-H322M lung; HOP-62 NSCLC; NCI-H460 lung; HOP-92 NSCLC; NCI-H522 lung; A549/ATCC NSCLC; 786-0 renal; COLO 205 colon; DU-145 prostate; K-562 leukemia; MALME-3M melanoma; MDA-MB-231 breast; RXF 393 renal; SF-268 CNS; SF-295 CNS; SF-539 CNS; UACC-257 melanoma; M14 melanoma; HCT-15 colon.
Assay in all cases: NCI-60 one-dose screen, 48 h (100 = growth as untreated, 0 = no growth, -100 = all killed)
Conditions in all cases: 10 µM unless noted

The panel holds about 83,000 compounds, 20% with a hit somewhere; the sample as a whole holds those more often.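 Cell lines were cultured in 96-well plates, exposed to a single compound concentration, and assessed for percent growth 48 hours later.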 A number with no mark means an inactive call. Active and inactive are the calls of the source. How the source made its calls: active means growth percent below 10; inactive means the rest.

As to `N#Cc1c(-c2ccc(Cl)cc2)nc(SCc2ccc(F)cc2)nc1N1CCNCC1`, the growth is 101% in the test on NCI-H226 lung; 76.7% in the test with NCI-H322M lung; 80.8% in the test on HOP-62 NSCLC; -70.2% (active) in the test on NCI-H460 lung; 6.64% (active) in the test on HOP-92 NSCLC; 94.1% with NCI-H522 lung. Besides, the growth with A549/ATCC NSCLC is 60.2%; with 786-0 renal it was 62.5%; in the test on COLO 205 colon, -27.2% (active); with DU-145 prostate it was 61%; with K-562 leukemia it was -34.5% (active); in the test with MALME-3M melanoma it was 88.3%. The growth in the test with MDA-MB-231 breast is 16.2%; with RXF 393 renal, 58.5%; with SF-268 CNS, 73.3%; in the test with SF-295 CNS, 96.8%; in the test on SF-539 CNS, 75.9%; with UACC-257 melanoma, 86.4%. Moreover, the growth is 72.8% with M14 melanoma and 1.29% (active) with HCT-15 colon.
As to `O=C(Nc1nc2ccc(O)cc2s1)c1cccc(C(F)(F)F)c1`, the growth in the test with NCI-H226 lung is 84.2%; in the test with NCI-H322M lung, 84.3%; with HOP-62 NSCLC, 88.6%; with NCI-H460 lung, 56.7%; with HOP-92 NSCLC it was 69%; in the test with NCI-H522 lung, 35.6%. Besides, the growth was 57% in the test with A549/ATCC NSCLC; 77.1% with 786-0 renal; 107% with COLO 205 colon; 65.9% with DU-145 prostate; 18.7% with K-562 leukemia; 81.6% in the test on MALME-3M melanoma. Besides, the growth was 90.7% in the test with MDA-MB-231 breast; 103% in the test on RXF 393 renal; 59.4% with SF-268 CNS; 69.9% in the test with SF-295 CNS; 72.5% in the test with SF-539 CNS; 70.1% in the test with UACC-257 melanoma. Moreover, the growth in the test with M14 melanoma is 50.1%; with HCT-15 colon, 47.1%.
As for `CN(C)c1ccc(/C=C2\Cc3c(F)ccc(Br)c3C2=O)cc1`, the growth with NCI-H226 lung was 76.3%; in the test with NCI-H322M lung it was 85.6%; in the test on HOP-62 NSCLC, 91.5%; with NCI-H460 lung, 88.7%; with HOP-92 NSCLC it was 91.5%; in the test on NCI-H522 lung it was 96.1%. The growth in the test with A549/ATCC NSCLC was 94.1%; in the test with 786-0 renal it was 98.2%; with COLO 205 colon, 98.1%; in the test on DU-145 prostate it was 97.5%; in the test with K-562 leukemia, 98.4%; in the test with MALME-3M melanoma, 92.8%. Further, the growth in the test on MDA-MB-231 breast was 90.8%; with RXF 393 renal it was 108%; with SF-268 CNS, 101%; with SF-295 CNS, 101%; with SF-539 CNS, 97.5%; with UACC-257 melanoma, 91.3%. The growth in the test on M14 melanoma is 92.1%; in the test on HCT-15 colon it was 96.9%.
On to `O=C(CCCN1C(=O)/C(=C/c2ccccc2F)SC1=S)N1CCOCC1`, for which the growth was 110% in the test with NCI-H226 lung; 85.5% with NCI-H322M lung; 119% in the test on HOP-62 NSCLC; 97.8% in the test on NCI-H460 lung; 86.4% with HOP-92 NSCLC; 48.8% with NCI-H522 lung. The growth with A549/ATCC NSCLC was 93.1%; in the test on 786-0 renal, 89.8%; with COLO 205 colon, 126%; in the test on DU-145 prostate, 74.5%; in the test on K-562 leukemia it was 59.7%; with MALME-3M melanoma it was 72.5%. Besides, the growth with MDA-MB-231 breast was 73.4%; in the test on RXF 393 renal, 83.7%; in the test on SF-268 CNS, 95.6%; in the test with SF-295 CNS, 103%; in the test on SF-539 CNS it was 92.7%; with UACC-257 melanoma it was 83.6%. For the same compound, the results for the growth in the test with M14 melanoma and in the test on HCT-15 colon were 77.6% and 74.3%, respectively.
As for `Clc1ccc2c(OCCCN3CCOCC3)c3oc4ccccc4c3nc2c1`, the growth in the test with NCI-H226 lung is 33.7%; with NCI-H322M lung, 36%; in the test on HOP-62 NSCLC, 63.6%; in the test on NCI-H460 lung, 10.5%; in the test with HOP-92 NSCLC, 45.3%; with NCI-H522 lung it was 29%. Also, the growth in the test on A549/ATCC NSCLC is 33.5%; in the test with 786-0 renal it was 27.4%; in the test with COLO 205 colon, 12.8%; in the test with DU-145 prostate, 22.9%; with K-562 leukemia it was 19.8%; in the test on MALME-3M melanoma, 12.5%. The growth in the test with MDA-MB-231 breast is 32.3%; in the test on RXF 393 renal it was 26.7%; in the test on SF-268 CNS, 38.3%; with SF-295 CNS, 26%; with SF-539 CNS, 22.9%; in the test with UACC-257 melanoma it was 59.8%. In addition, the figures for the growth with M14 melanoma and in the test on HCT-15 colon were 30.3% and 20.3%, respectively.
Regarding `C=CCn1c(SCC(=O)c2ccccc2)nnc1-c1c[nH]c2ccccc12`, the growth was 87.8% in the test on NCI-H226 lung; 102% with NCI-H322M lung; 92.5% in the test on HOP-62 NSCLC; 107% in the test with NCI-H460 lung; 81.3% with HOP-92 NSCLC; 97.8% with NCI-H522 lung. Further, the growth with A549/ATCC NSCLC was 100%; in the test on 786-0 renal, 101%; in the test with COLO 205 colon, 122%; in the test with DU-145 prostate, 109%; in the test with K-562 leukemia, 92.6%; with MALME-3M melanoma it was 86.6%. Also, the growth was 88.8% in the test on MDA-MB-231 breast; 102% in the test with RXF 393 renal; 102% in the test on SF-268 CNS; 96.2% in the test with SF-295 CNS; 97.3% with SF-539 CNS; 97.9% with UACC-257 melanoma. For the same compound, the growth is 97.7% in the test on M14 melanoma and 96% in the test with HCT-15 colon.
In the case of `N#Cc1nc(-c2ccccc2)oc1S(N)(=O)=O`, the growth was 103% with NCI-H226 lung; 100% in the test on NCI-H322M lung; 111% with HOP-62 NSCLC; 93.3% with NCI-H460 lung; 77.3% in the test with HOP-92 NSCLC; -44.5% (active) with NCI-H522 lung. The growth in the test with A549/ATCC NSCLC is 101%; with 786-0 renal, 51.1%; in the test with COLO 205 colon it was 96.7%; in the test on DU-145 prostate, 82.5%; in the test with K-562 leukemia, 21.5%; in the test on MALME-3M melanoma, 64.9%. Moreover, the growth is 47.9% in the test with MDA-MB-231 breast; 45.8% in the test on RXF 393 renal; 110% in the test on SF-268 CNS; 101% with SF-295 CNS; 36.8% in the test on SF-539 CNS; 78.3% in the test with UACC-257 melanoma. Also, the values for the growth in the test on M14 melanoma and in the test on HCT-15 colon were 40.7% and 27.1%, respectively.
On to `CN(C)CCCOc1c2ccccc2nc2c1oc1ccc(Cl)cc12`, for which the growth in the test with NCI-H226 lung was -6.99% (active); with NCI-H322M lung, -9.94% (active); in the test with HOP-62 NSCLC it was 14.2%; with NCI-H460 lung, 4.37% (active); in the test with HOP-92 NSCLC, 3.66% (active); in the test with NCI-H522 lung it was -57.1% (active). Moreover, the growth with A549/ATCC NSCLC is -2.75% (active); with 786-0 renal, 7.33% (active); in the test with COLO 205 colon, -24.5% (active); in the test with DU-145 prostate, -1.68% (active); with K-562 leukemia, -14.3% (active); in the test with MALME-3M melanoma, -8.62% (active). For the same compound, the growth in the test on MDA-MB-231 breast is 7.86% (active); with RXF 393 renal, -74.1% (active); in the test with SF-268 CNS it was 14.6%; in the test on SF-295 CNS it was 5.01% (active); in the test on SF-539 CNS it was 6.92% (active); with UACC-257 melanoma, 20%. For the same compound, the growth in the test with M14 melanoma is -87.3% (active); with HCT-15 colon it was -21.4% (active).
